An excerpt weighted towards active compounds, which were near 1.5% of everything screened.
Beta2AR agonist = activates human beta-2 adrenergic receptor causing internalization. Am2.2-beta2AR cells, FAP receptor internalization, flow cytometry. 0.43% of 340,000 active. response, % (no concentration beside the values). P07550;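 active = response above a set limit, near 3 SD of response in nonfluorescent compounds, cut at about 42% in these data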
Target sequence (P07550 whole entry, looked up): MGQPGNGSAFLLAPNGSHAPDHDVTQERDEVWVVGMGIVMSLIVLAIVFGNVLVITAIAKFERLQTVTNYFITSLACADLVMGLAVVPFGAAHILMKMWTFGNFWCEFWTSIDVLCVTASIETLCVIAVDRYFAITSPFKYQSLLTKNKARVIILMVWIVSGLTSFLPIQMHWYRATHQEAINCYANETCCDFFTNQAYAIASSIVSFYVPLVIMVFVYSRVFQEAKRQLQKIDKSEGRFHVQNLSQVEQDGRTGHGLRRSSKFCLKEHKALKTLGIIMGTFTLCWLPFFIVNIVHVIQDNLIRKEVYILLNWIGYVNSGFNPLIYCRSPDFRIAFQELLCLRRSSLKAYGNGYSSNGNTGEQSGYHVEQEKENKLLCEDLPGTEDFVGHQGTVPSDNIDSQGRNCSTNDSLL
NOD2 RIPK2 PPI = blocks binding of human NOD2 to RIPK2; CHO BLA complementation NOD2-RIPK2, CCF4 ratio; O43353; 0.38% of 360,000 active; inhibition, % at 4.98 µM; in the data active = inhibition above about 21%;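 note: 0% = vehicle only and 100% = reference blocker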
NTR1 agonist = activates human neurotensin receptor 1; P30989; NTR1-U2OS beta-arrestin-GFP spot imaging, agonist mode; activation, % at 20 µM; 0.17% of 330,000 active; AID 493036;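 active = activation at or above 40% of the spot to cytoplasm intensity ratio, with at least 20 cells analyzed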;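 note: 0% = DMSO without peptide and 100% = 100 nM NTR1 peptide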
ABHD5 PLIN5 PPI = ABHD5-PLIN5 protein interaction inhibition | Q00G26+Q8WTS1 | Split G. princeps luciferase complementation, luminescence, 4 h | inhibition, % at 4 µM | 0.78% of 360,000 active;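 active = inhibition above the mean inhibition across every tested compound plus 3 SD, cut at about 22% in these data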;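 note: 0% = DMSO only wells and the 100% control is not disclosed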
TLR9-MyD88 inh = inhibitors of human TLR9-MyD88 binding. Q9NR96+Q99836. CHO BLA complementation TLR9-MyD88, CCF4 FRET ratio. inhibition, % at 4.98 µM. 0.21% of 340,000 active. AID 504734;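 active = inhibition above the mean over all tested compounds plus 3 SD, cut at about 21% in these data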;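 note: 0% = DMSO only wells and 100% = clavulanate BLA inhibitor control wells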
TLR4-MyD88 BLA = blocks binding of human TLR4 to MyD88; O00206+Q99836; HeLa CL3-4 TLR4/MyD88 BLA complementation, FRET ratio; inhibition, % at 8.4 µM; 0.18% of 200,000 active; AID 861; in the data active = inhibition above about 25%;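 note: 0% = vehicle and 100% = reference inhibitor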
NOD2-RIPK2 conf = confirmation of human NOD2-RIPK2 interaction inhibitors | shares compounds with NOD2 RIPK2 PPI | CHO cells, NOD2-RIPK2 BLA complementation, CCF4 FRET | inhibition, % at 4.98 µM | 70% of 1,200 active | AID 624370;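 active = mean inhibition across replicates above a set limit taken from the earlier primary screen, cut at about 21% in these data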;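 note: 0% = DMSO-only wells and the high end = clavulanate BLA-blocked wells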
BLA counter = hits BLA reporter in NOD2-RIPK2 inhibitor counterscreen. CHO BLA reporter, CCF4 FRET ratio. inhibition, % at 4.98 µM. shares compounds with NOD2 RIPK2 PPI. 57% of 1,200 active;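 active = mean inhibition above the low-control mean inhibition plus three low-control SD, cut at about 11% in these data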;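 note: 0% = DMSO only wells and 100% = clavulanate high control wells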
An asterisk follows results filed as active; nt = no result shown.

SMILES	Beta2AR agonist	NOD2 RIPK2 PPI	NTR1 agonist	ABHD5 PLIN5 PPI	TLR9-MyD88 inh	TLR4-MyD88 BLA	NOD2-RIPK2 conf	BLA counter
O=C(Nc1nnc([C@@H]2C[C@H](O)[C@@H](CO)O2)s1)NC(c1ccccc1)c1ccccc1	nt	-7	nt	10	nt	nt	nt	nt
CN1C=CC(=O)[C@@H](OC(=O)Nc2ccc(Br)cc2)[C@H]1c1ccccc1Br	5	23*	nt	-2	-4	nt	-2	-6
O=C(Nc1ccccc1)C1Cc2c(-c3ccc(Cl)cc3)ccnc2O1 (centres undefined)	nt	-1	nt	6	nt	nt	nt	nt
c1ccc(-c2sc3ccccc3c2-c2ccc(OCCN3CCCC3)cc2)cc1	68*	23*	8	15	-21	nt	10	-1
COc1ccc(OC)c(N=c2ssnc2Cl)c1	4	1	-1	14	0	-5	nt	nt
Cc1cccc(OCC(=O)NNc2c3ccccc3nc3ccccc23)c1	16	-14	36	-3	3	8	nt	nt
Cc1cc(NC(=O)CSc2nnc(-c3ccccc3Cl)o2)no1	-6	47*	-1	-1	3	nt	-3	-1
COc1ccc(C=O)c(-c2c(CCO)sc3ccccc23)c1	nt	-1	nt	-2	nt	nt	nt	nt
O=C(C[C@H]1C(=O)N(CCc2ccccc2)C[C@@H]1c1ccccc1)Nc1ccccc1	nt	0	nt	-3	-2	nt	nt	nt
CCOc1ccccc1C(c1c(O)nc(SC)[nH]c1=O)c1c(O)nc(SC)[nH]c1=O	15	-4	0	6	nt	nt	nt	nt
O=C(NCC(O)c1nc2ccccc2[nH]1)c1cc([N+](=O)[O-])ccc1F (centres undefined)	nt	7	nt	8	nt	nt	nt	nt
CCCNc1cc(=O)n(C)c(=O)n1C	4	-8	-1	4	4	8	nt	nt
O=C(NCc1ccccc1)C1Cc2c(-c3ccc(Cl)cc3)ccnc2O1 (centres undefined)	nt	21*	nt	-1	nt	nt	18	1
CCC(=O)NC(c1ccc(Cl)cc1Cl)c1ccc2cccnc2c1O (centres undefined)	7	4	2	9	18	nt	nt	nt
Cn1cc(/C=C/C(=O)c2ccccc2)c2ccccc21	11	25*	8	2	10	nt	25*	28*
O=C(Cc1csc(Nc2nc(=S)[nH]c3ccccc23)n1)NCCCN1CCN(c2ccccc2F)CC1	6	47*	8	5	20	6	46*	54*
Cn1c(SCC(=O)N2c3ccccc3Sc3ccccc32)nc2ccccc21	-1	-2	2	3	-1	-3	nt	nt
CCN(CC)C(=O)Oc1ccc2c(c1)O/C(=C\c1ccco1)C2=O	4	-2	2	1	-4	nt	nt	nt
CCCNC(=O)C1(C)CCN(C(=O)c2cccc(C(F)(F)F)c2)C1 (centres undefined)	nt	-6	nt	-7	nt	nt	nt	nt
C/C=C(/C)C(=O)OC1CC(C)(C)C[C@H]2C3=CC[C@@H]4[C@@]5(C)CCC(O[C@@H]6O[C@@H](C(=O)O)[C@@H](O)C(O[C@@H]7OC[C@H](O)[C@@H](O)[C@@H]7O[C@@H]7OC(CO)C(O)[C@@H](O)[C@@H]7O)C6O[C@@H]6OC(CO)C(O)C(O)C6O)[C@@](C)(CO)[C@@H]5CC[C@]4(C)[C@]3(C)CC(O)[C@@]12CO (some centres undefined)	11	10	8	5	-1	nt	nt	nt
CCC(=O)c1ccc(OCC(=O)N2CCN(c3ccccn3)CC2)cc1	-2	28*	2	1	7	nt	-1	4
CC(C)(C)c1nc2c(C#N)c(-c3ccc(Cl)cc3)ccn2n1	3	24*	1	-1	2	1	2	-2
O=CNc1ccc2c3c(cccc13)-c1ccccc1-2	-30	29*	nt	14	1	nt	24*	38*
CN(c1ccccc1)S(=O)(=O)c1ccc(NC(=O)c2ccccc2)cc1	3	2	2	-3	10	-22	nt	nt
CC1CCN(Cc2cc(=O)oc3cc(O)c(Cl)cc23)CC1	7	31*	1	-7	7	nt	32*	49*
Cc1occc1C(=O)N/N=C/C=C/c1ccc(N(C)C)cc1	9	27*	0	-2	11	nt	37*	37*
CCC(CC)COC(=O)C(C#N)c1nc2ccccc2nc1N1CCN(CC)CC1 (centres undefined)	-3	22*	22	8	-7	3	21*	15*
O=C1CN(C(=O)Cn2ncc(Cl)c(Cl)c2=O)c2ccccc2N1	11	16	nt	-2	8	22	nt	nt
